# From PubChem BioAssay (NCI)
# Several values for one entry are separate records, joined by “and”; a condition that tells them apart may be missing. Identical values can stand only once. The panel holds about 79,000 compounds, 15% with a hit somewhere; the sample as a whole holds those more often. Some structures have more than one record in an assay (separate samples or runs), and their calls can disagree. Activity calls are given as the source filed them. Cut-off read from the data, not from the text of the source: active = growth inhibition above about 70%; inactive = the rest.
# How the values were obtained:
# [1] = NCI Yeast Anticancer Drug Screen. Data for the rad52 strain (AID 147);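 note: 0% = growth of vehicle-treated control cultures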; conditions: S. cerevisiae rad52 mutant growth inhibition, stronger effect = higher value
# Summary of the method: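 Vehicle-treated cultures served as the reference for growth inhibition of compound-exposed yeast bearing a DNA repair mutation.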
# [2] = NCI Yeast Anticancer Drug Screen. Data for the mgt1 strain (AID 153); conditions: S. cerevisiae mgt1 mutant growth inhibition, stronger effect = higher value
# Summary of the method: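 mgt1 strain exposed; growth vs vehicle control recorded as inhibition.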
# [3] = NCI Yeast Anticancer Drug Screen. Data for the rad50 strain (AID 155);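 note: 0% = growth of vehicle-only cultures of the same strain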; conditions: S. cerevisiae rad50 strain growth inhibition, stronger effect = higher value
# Summary of the method: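 Genetically altered yeast (DNA repair pathway); compound treatment; growth inhibition vs vehicle ctrl.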
# [4] = NCI Yeast Anticancer Drug Screen. Data for the mec2-1 strain (AID 157); conditions: S. cerevisiae mec2-1 strain, stronger effect = higher value
# Summary of the method: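 Vehicle-treated cultures served as reference for growth inhibition of compound-exposed mec2-1 yeast.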
# [5] = NCI Yeast Anticancer Drug Screen. Data for the rad14 strain (AID 159);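 note: 0% = growth of vehicle-treated control cultures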; conditions: S. cerevisiae rad14 strain growth inhibition, stronger effect = higher value
# Summary of the method: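 Test compounds were applied to a repair-deficient yeast strain. Its growth was then compared with that of cultures given vehicle alone, and inhibition was expressed relative to those controls.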
# [6] = NCI Yeast Anticancer Drug Screen. Data for the sgs1 mgt1 strain (AID 161);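 note: 0% = growth of cultures given vehicle only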; conditions: S. cerevisiae sgs1 mgt1 strain, stronger effect = higher value
# Summary of the method: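 Genetically altered yeast, compound exposure, growth inhibition relative to vehicle.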
# [7] = NCI Yeast Anticancer Drug Screen. Data for the CLN2oe strain (AID 163);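 note: 0% = growth of vehicle-only control cultures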; conditions: S. cerevisiae CLN2oe strain, stronger effect = higher value
# Summary of the method: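 Inhibition relative to vehicle-treated yeast is reported. Cells: strain with genetic alteration in cell-cycle control, grown with compound.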
# [8] = NCI Yeast Anticancer Drug Screen. Data for the cln2 rad14 strain (AID 165);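 note: 0% = growth equal to vehicle treated cultures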; conditions: S. cerevisiae cln2 rad14 strain, stronger effect = higher value
# Summary of the method: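 Each compound was tested on cln2 rad14 yeast. Inhibition of growth was calculated against vehicle-exposed controls.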
# [9] = NCI Yeast Anticancer Drug Screen. Data for the bub3 strain (AID 167); conditions: S. cerevisiae bub3 mutant strain, stronger effect = higher value
# Summary of the method: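 Yeast carrying a defined mutation is treated with each compound, and growth is compared with that of vehicle-exposed cells to give inhibition.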
# [10] = NCI Yeast Anticancer Drug Screen. Data for the wt2 strain (AID 169);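 note: 0% = growth of vehicle-treated yeast cultures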; conditions: S. cerevisiae wt2 strain growth inhibition, stronger effect = higher value
# Summary of the method: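 Inhibition of yeast growth was determined after compound treatment, normalised to controls receiving only vehicle.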
# [11] = NCI Yeast Anticancer Drug Screen. Data for the mlh1 strain (AID 171);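 note: 0% = growth of vehicle-treated control cultures of the same strain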; conditions: S. cerevisiae mlh1 strain growth inhibition, stronger effect = higher value
# Summary of the method: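 Vehicle-normalised growth inhibition of a repair- or checkpoint-altered yeast strain following compound treatment.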
# [12] = NCI Yeast Anticancer Drug Screen. Data for the sgs1 strain (AID 173);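 note: 0% = growth of vehicle-only control cultures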; conditions: S. cerevisiae sgs1 mutant, stronger effect = higher value
# Summary of the method: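 Screen format: yeast with repair or checkpoint alterations, compound exposure, growth read relative to vehicle.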
# [13] = NCI Yeast Anticancer Drug Screen. Data for the mlh1 rad18 strain (AID 175); conditions: S. cerevisiae mlh1 rad18 strain growth inhibition, stronger effect = higher value
# Summary of the method: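 Vehicle-treated cultures served as the reference for growth inhibition in a yeast strain carrying DNA damage repair alterations exposed to each compound.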
# [14] = NCI Yeast Anticancer Drug Screen. Data for the rad18 strain (AID 177); conditions: S. cerevisiae rad18 mutant growth inhibition, stronger effect = higher value
# Summary of the method: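 Test articles were incubated with altered yeast defective in DNA damage repair. Results are given as inhibition of growth versus vehicle.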
# [15] = NCI Yeast Anticancer Drug Screen. Data for the wt1 strain (AID 149);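 note: 0% = growth of vehicle-treated wt1 cultures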; conditions: S. cerevisiae wt1 strain (SPY 50644) growth inhibition, stronger effect = higher value
# Summary of the method: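 wt1 yeast, compound-treated; % growth inhibition vs vehicle control.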
# [16] = NCI Yeast Anticancer Drug Screen. Data for the rad50EPP+ strain (AID 151);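 note: 0% = growth of vehicle-treated control cultures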; conditions: S. cerevisiae rad50 mutant strain, stronger effect = higher value
# Summary of the method: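 In this screen, rad50EPP+ yeast were exposed to compounds. Growth inhibition was scored against vehicle-treated controls.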
# [17] = at 5.0 µM (retest, dose inferred, filed as 0.5)
# [18] = at 50.0 µM (retest, dose inferred, filed as 5.0)
compound,measurement,setting,value
NC1=NNC2(C(N)=N1)c1ccccc1-c1ccccc12,growth inhibition,[1]; at 1.2 µM,-18% (inactive)
same,growth inhibition,[1]; at 3.7 µM,-14% (inactive)
same,growth inhibition,[1]; at 11.0 µM,-16% (inactive)
same,growth inhibition,[1]; at 33.0 µM,16% (inactive)
same,growth inhibition,[1]; at 100.0 µM,96% (active)
same,growth inhibition,[2]; at 1.2 µM,12% (inactive)
same,growth inhibition,[2]; at 3.7 µM,6% (inactive)
same,growth inhibition,[2]; at 11.0 µM,3% (inactive)
same,growth inhibition,[2]; at 33.0 µM,30% (inactive)
same,growth inhibition,[2]; at 100.0 µM,98% (active)
same,growth inhibition,[3]; at 1.2 µM,-7% (inactive)
same,growth inhibition,[3]; at 3.7 µM,-12% (inactive)
same,growth inhibition,[3]; [17],-32% (inactive)
same,growth inhibition,[3]; at 11.0 µM,-9% (inactive)
same,growth inhibition,[3]; at 33.0 µM,32% (inactive)
same,growth inhibition,[3]; [18],93% (active)
same,growth inhibition,[3]; at 50.0 µM,86.2% (active)
same,growth inhibition,[3]; at 100.0 µM,94% (active)
same,growth inhibition,[4]; at 1.2 µM,11% (inactive)
same,growth inhibition,[4]; at 3.7 µM,12% (inactive)
same,growth inhibition,[4]; [17],-1% (inactive)
same,growth inhibition,[4]; at 11.0 µM,11% (inactive)
same,growth inhibition,[4]; at 33.0 µM,29% (inactive)
same,growth inhibition,[4]; [18],18% (inactive)
same,growth inhibition,[4]; at 50.0 µM,71.9% (active)
same,growth inhibition,[4]; at 100.0 µM,96% (active)
same,growth inhibition,[5]; at 1.2 µM,-18% (inactive)
same,growth inhibition,[5]; at 3.7 µM,-22% (inactive)
same,growth inhibition,[5]; at 11.0 µM,-25% (inactive)
same,growth inhibition,[5]; at 33.0 µM,1% (inactive)
same,growth inhibition,[5]; at 100.0 µM,97% (active)
same,growth inhibition,[6]; [17],-9% (inactive)
same,growth inhibition,[6]; [18],43% (inactive)
same,growth inhibition,[6]; at 50.0 µM,64.5% (inactive)
same,growth inhibition,[7]; at 1.2 µM,9% (inactive)
same,growth inhibition,[7]; at 3.7 µM,15% (inactive)
same,growth inhibition,[7]; at 11.0 µM,21% (inactive)
same,growth inhibition,[7]; at 33.0 µM,39% (inactive)
same,growth inhibition,[7]; at 100.0 µM,97% (active)
same,growth inhibition,[8]; [17],3% (inactive)
same,growth inhibition,[8]; [18],57% (inactive)
same,growth inhibition,[8]; at 50.0 µM,81% (active)
same,growth inhibition,[9]; at 1.2 µM,26% (inactive)
same,growth inhibition,[9]; at 3.7 µM,25% (inactive)
same,growth inhibition,[9]; [17],-27% (inactive)
same,growth inhibition,[9]; at 11.0 µM,26% (inactive)
same,growth inhibition,[9]; at 33.0 µM,38% (inactive)
same,growth inhibition,[9]; [18],54% (inactive)
same,growth inhibition,[9]; at 50.0 µM,45.1% (inactive)
same,growth inhibition,[9]; at 100.0 µM,97% (active)
same,growth inhibition,[10]; at 1.2 µM,-10% (inactive)
same,growth inhibition,[10]; at 3.7 µM,-16% (inactive)
same,growth inhibition,[10]; at 11.0 µM,-18% (inactive)
same,growth inhibition,[10]; at 33.0 µM,-2% (inactive)
same,growth inhibition,[10]; at 100.0 µM,97% (active)
same,growth inhibition,[11]; at 1.2 µM,10% (inactive)
same,growth inhibition,[11]; at 3.7 µM,-2% (inactive)
same,growth inhibition,[11]; at 11.0 µM,3% (inactive)
same,growth inhibition,[11]; at 33.0 µM,53% (inactive)
same,growth inhibition,[11]; at 100.0 µM,97% (active)
same,growth inhibition,[12]; at 1.2 µM,12% (inactive)
same,growth inhibition,[12]; at 3.7 µM,17% (inactive)
same,growth inhibition,[12]; at 11.0 µM,11% (inactive)
same,growth inhibition,[12]; at 33.0 µM,33% (inactive)
same,growth inhibition,[12]; at 100.0 µM,97% (active)
same,growth inhibition,[13]; [17],-25% (inactive)
same,growth inhibition,[13]; [18],81% (active)
same,growth inhibition,[13]; at 50.0 µM,79.3% (active)
same,growth inhibition,[14]; at 1.2 µM,-4% (inactive)
same,growth inhibition,[14]; at 3.7 µM,-5% (inactive)
same,growth inhibition,[14]; at 11.0 µM,-17% (inactive)
same,growth inhibition,[14]; at 33.0 µM,18% (inactive)
same,growth inhibition,[14]; at 100.0 µM,97% (active)
C#CCN(Cc1ccc2nc(N)[nH]c(=O)c2c1)c1ccc(C(=O)NC(CCC(=O)O)C(=O)O)cc1 (stereo unspecified),growth inhibition,[15]; at 1.2 µM,2% (inactive)
same,growth inhibition,[15]; at 3.7 µM,9% (inactive)
same,growth inhibition,[15]; at 11.0 µM,15% (inactive)
same,growth inhibition,[15]; at 33.0 µM,17% (inactive)
same,growth inhibition,[15]; at 100.0 µM,43% (inactive)
same,growth inhibition,[16]; at 1.2 µM,27% (inactive)
same,growth inhibition,[16]; at 3.7 µM,37% (inactive)
same,growth inhibition,[16]; at 11.0 µM,44% (inactive)
same,growth inhibition,[16]; at 33.0 µM,29% (inactive)
same,growth inhibition,[16]; at 100.0 µM,41% (inactive)
same,growth inhibition,[2]; at 1.2 µM,-29% (inactive)
same,growth inhibition,[2]; at 3.7 µM,-23% (inactive)
same,growth inhibition,[2]; at 11.0 µM,-27% (inactive)
same,growth inhibition,[2]; at 33.0 µM,17% (inactive)
same,growth inhibition,[2]; at 100.0 µM,34% (inactive)
same,growth inhibition,[3]; at 1.2 µM,26% (inactive)
same,growth inhibition,[3]; at 3.7 µM,29% (inactive)
same,growth inhibition,[3]; [17],12% (inactive) and 1% (inactive)
same,growth inhibition,[3]; at 11.0 µM,26% (inactive)
same,growth inhibition,[3]; at 33.0 µM,69% (inactive)
same,growth inhibition,[3]; [18],67% (inactive) and 82% (active)
same,growth inhibition,[3]; at 50.0 µM,77.5% (active) and 72.5% (active)
same,growth inhibition,[3]; at 100.0 µM,89% (active)
same,growth inhibition,[4]; at 1.2 µM,-9% (inactive)
same,growth inhibition,[4]; at 3.7 µM,-6% (inactive)
same,growth inhibition,[4]; [17],4% (inactive) and -6% (inactive)
same,growth inhibition,[4]; at 11.0 µM,17% (inactive)
same,growth inhibition,[4]; at 33.0 µM,89% (active)
same,growth inhibition,[4]; [18],92% (active) and 98% (active)
same,growth inhibition,[4]; at 50.0 µM,92% (active) and 89.9% (active)
same,growth inhibition,[4]; at 100.0 µM,92% (active)
same,growth inhibition,[5]; at 1.2 µM,-2% (inactive)
same,growth inhibition,[5]; at 3.7 µM,18% (inactive)
same,growth inhibition,[5]; at 11.0 µM,2% (inactive)
same,growth inhibition,[5]; at 33.0 µM,44% (inactive)
same,growth inhibition,[5]; at 100.0 µM,69% (inactive)
same,growth inhibition,[6]; [17],20% (inactive) and 3% (inactive)
same,growth inhibition,[6]; [18],62% (inactive) and 82% (active)
same,growth inhibition,[6]; at 50.0 µM,67.4% (inactive) and 35.9% (inactive)
same,growth inhibition,[7]; at 1.2 µM,3% (inactive)
same,growth inhibition,[7]; at 3.7 µM,6% (inactive)
same,growth inhibition,[7]; at 11.0 µM,-14% (inactive)
same,growth inhibition,[7]; at 33.0 µM,1% (inactive)
same,growth inhibition,[7]; at 100.0 µM,28% (inactive)
same,growth inhibition,[8]; [17],0% (inactive) and 14% (inactive)
same,growth inhibition,[8]; [18],17% (inactive) and 78% (active)
same,growth inhibition,[8]; at 50.0 µM,30.1% (inactive) and 16.3% (inactive)
same,growth inhibition,[9]; at 1.2 µM,-6% (inactive)
same,growth inhibition,[9]; at 3.7 µM,-8% (inactive)
same,growth inhibition,[9]; [17],12% (inactive) and -11% (inactive)
same,growth inhibition,[9]; at 11.0 µM,-18% (inactive)
same,growth inhibition,[9]; at 33.0 µM,3% (inactive)
same,growth inhibition,[9]; [18],71% (active) and 96% (active)
same,growth inhibition,[9]; at 50.0 µM,63.9% (inactive) and 36.5% (inactive)
same,growth inhibition,[9]; at 100.0 µM,43% (inactive)
same,growth inhibition,[10]; at 1.2 µM,-9% (inactive)
same,growth inhibition,[10]; at 3.7 µM,-9% (inactive)
same,growth inhibition,[10]; at 11.0 µM,11% (inactive)
same,growth inhibition,[10]; at 33.0 µM,21% (inactive)
same,growth inhibition,[10]; at 100.0 µM,28% (inactive)
same,growth inhibition,[11]; at 1.2 µM,14% (inactive)
same,growth inhibition,[11]; at 3.7 µM,14% (inactive)
same,growth inhibition,[11]; at 11.0 µM,19% (inactive)
same,growth inhibition,[11]; at 33.0 µM,41% (inactive)
same,growth inhibition,[11]; at 100.0 µM,55% (inactive)
same,growth inhibition,[13]; [17],5% (inactive) and -8% (inactive)
same,growth inhibition,[13]; [18],46% (inactive) and 78% (active)
same,growth inhibition,[13]; at 50.0 µM,35% (inactive) and 20.6% (inactive)
same,growth inhibition,[14]; at 1.2 µM,-2% (inactive)
same,growth inhibition,[14]; at 3.7 µM,-23% (inactive)
same,growth inhibition,[14]; at 11.0 µM,-26% (inactive)
same,growth inhibition,[14]; at 33.0 µM,33% (inactive)
same,growth inhibition,[14]; at 100.0 µM,65% (inactive)
